Results reported in PubChem BioAssay (Tox21).
Inconclusive results are not listed. The source made the active and inactive calls. Unless noted, the call rests on the fitted dose curve.

What was measured:
[1] = Nuclear factor erythroid 2-related factor 2/antioxidant responsive element (Nrf2/ARE) small molecule agonists: qHTS cell viability counter screen in human keratinocytes (AID 1919968; active means well fitted curve in the direction sought with a large enough effect in the repeat runs; an effect the other way counts as inactive or inconclusive; further: nearly all actives have a fitted effect of over 55% in size; further: potency means the concentration at half of the fitted maximal effect)
Summary of the method: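 Fluorescence read-out from CellTiter-Fluor after 1 h at 37 C. Wells held HaCaT-derived ARE-luciferase reporter cells (1,500/well) treated 23 h with DMSO-dissolved compounds. Run in the same wells as the luciferase agonist read.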

[2] = molecular target: Gonadotropin-releasing hormone receptor (Homo sapiens) (UniProt P30968); test: Human gonadotropin-releasing hormone receptor (GnRHR) small molecule agonists, calcium flux assay in GnRHR-HEK293 cells (AID 1920063); further: nearly all actives have a fitted effect of over 35% in size
Chain of Gonadotropin-releasing hormone receptor (Homo sapiens) (P30968 whole entry, looked up): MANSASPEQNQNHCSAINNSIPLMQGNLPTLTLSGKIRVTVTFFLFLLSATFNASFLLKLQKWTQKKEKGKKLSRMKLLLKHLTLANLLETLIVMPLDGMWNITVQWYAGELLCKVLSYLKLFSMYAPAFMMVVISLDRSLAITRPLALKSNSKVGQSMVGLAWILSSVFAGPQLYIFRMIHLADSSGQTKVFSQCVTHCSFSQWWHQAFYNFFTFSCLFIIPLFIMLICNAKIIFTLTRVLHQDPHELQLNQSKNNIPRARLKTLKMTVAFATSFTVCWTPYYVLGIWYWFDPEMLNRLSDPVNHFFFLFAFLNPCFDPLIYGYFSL
Summary of the method: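 Calcium-dye fluorescence, Ex/Em=480/540, recorded every 1 sec over 3 min after compound addition to GnRHR-HEK293 cells. Cells had been seeded 18 hours earlier and dye-loaded for 1 hour at 37 C. Fifteen concentrations, triplicates.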

[3] = molecular target: KiSS-1 receptor (Homo sapiens) (UniProt Q969F8); test: Human kisspeptin (KISS1R) small molecule agonists, calcium flux assay in KISS1R-HEK293 cells (AID 1920064; active means well fitted curve in the direction sought with a large enough effect in the repeat runs; an effect the other way counts as inactive or inconclusive)
Chain of KiSS-1 receptor (Homo sapiens) (Q969F8 whole entry, looked up): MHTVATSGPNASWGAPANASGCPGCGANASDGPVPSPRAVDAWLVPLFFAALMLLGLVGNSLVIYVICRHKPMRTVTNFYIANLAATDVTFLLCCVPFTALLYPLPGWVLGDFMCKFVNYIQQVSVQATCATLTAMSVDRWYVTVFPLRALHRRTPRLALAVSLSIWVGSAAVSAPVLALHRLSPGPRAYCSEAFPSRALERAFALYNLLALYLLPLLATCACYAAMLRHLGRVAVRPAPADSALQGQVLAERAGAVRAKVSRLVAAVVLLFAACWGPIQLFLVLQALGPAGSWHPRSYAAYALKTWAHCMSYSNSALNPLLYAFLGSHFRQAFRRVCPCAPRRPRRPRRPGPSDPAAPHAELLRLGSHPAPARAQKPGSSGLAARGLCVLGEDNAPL
Summary of the method: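 Calcium flux read-out: kinetic fluorescence at Ex/Em=480/540, 1 s intervals over 3 min, after pin-tool compound addition to dye-loaded KISS1R-HEK293 cells. Fifteen concentrations, triplicates.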

[4] = G protein-coupled receptor (GPCR) small molecule agonists, calcium flux assay: HEK293 wild type cell line counter screen (AID 1920065)
Summary of the method: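 Agonist mode; 18 h seeding at 37 C, 1 h dye load at 37 C; compounds pinned from DMSO, ATP as positive control; kinetic fluorescence 480/540 nm, 3 min, 1 s reads; 15 concentrations, triplicate.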

[5] = p53 small molecule agonists, cell-based qHTS assay with human liver microsomes (AID 1963577)
Summary of the method: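 p53RE-bla reporter cells were pre-incubated 5 h at 37 C, then treated with compounds plus human liver microsomes (0.5 mg/mL final) and NADPH (0.5 mg/mL final) for 16 h at 37 C. Beta-lactamase activity was read by LiveBLAzer fluorescence after 2 h at room temperature.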

[6] = p53 small molecule agonists, cell-based qHTS assay with rat liver microsomes (AID 1963578)
Summary of the method: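 p53RE-bla cells were exposed to compounds together with rat liver microsomes (0.5 mg/mL final) and NADPH (0.5 mg/mL final) for 16 h at 37 C, then read by LiveBLAzer beta-lactamase fluorescence after 2 h at room temperature.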

[7] = p53 small molecule agonists, cell-based qHTS assay with human liver microsomes: qHTS cell viability counter screen (AID 1963579); further: nearly all actives have a fitted effect of over 45% in size; further: potency means the concentration at half of the fitted maximal effect
Summary of the method: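 p53RE-bla cells (4,000/well) were pre-incubated 5 h at 37 C, then given compounds in DMSO plus human liver microsomes (0.5 mg/mL final) and NADPH (0.5 mg/mL final) for 16 h at 37 C. Viability was read by CellTiter-Glo luminescence.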

[8] = p53 small molecule agonists, cell-based qHTS assay: qHTS cell viability counter screen (AID 1963581); further: nearly all actives have a fitted effect of over 45% in size; further: potency means the concentration at half of the fitted maximal effect
Summary of the method: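 Cytotoxicity read-out: ATP-based luminescence (CellTiter-Glo, 30 min RT) measured in the same wells as the p53 reporter assay, HCT-116 p53RE-bla cells, 16 h compound exposure at 37 C.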

[9] = p53 small molecule agonists, cell-based qHTS assay (AID 1963582; active means well fitted activation curve with a large enough effect in the signal ratio in the repeat runs, not every such curve was filed as active; the % refers to the signal ratio)
Summary of the method: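 Fluorescence intensity read-out of a beta-lactamase reporter under a p53 response element. Cells were exposed to DMSO-dissolved compounds for 16 h at 37 C, then developed with FRET substrate for 2 h at RT.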

[10] = molecular target: 5-hydroxytryptamine receptor 2A (Homo sapiens) (UniProt P28223); test: 5-hydroxytryptamine receptor 2A (HTR2A) small molecule antagonists, cell-based qHTS assay (AID 1963586); further: nearly all actives have a fitted effect of over 45% in size
Chain of 5-hydroxytryptamine receptor 2A (Homo sapiens) (P28223 whole entry, looked up): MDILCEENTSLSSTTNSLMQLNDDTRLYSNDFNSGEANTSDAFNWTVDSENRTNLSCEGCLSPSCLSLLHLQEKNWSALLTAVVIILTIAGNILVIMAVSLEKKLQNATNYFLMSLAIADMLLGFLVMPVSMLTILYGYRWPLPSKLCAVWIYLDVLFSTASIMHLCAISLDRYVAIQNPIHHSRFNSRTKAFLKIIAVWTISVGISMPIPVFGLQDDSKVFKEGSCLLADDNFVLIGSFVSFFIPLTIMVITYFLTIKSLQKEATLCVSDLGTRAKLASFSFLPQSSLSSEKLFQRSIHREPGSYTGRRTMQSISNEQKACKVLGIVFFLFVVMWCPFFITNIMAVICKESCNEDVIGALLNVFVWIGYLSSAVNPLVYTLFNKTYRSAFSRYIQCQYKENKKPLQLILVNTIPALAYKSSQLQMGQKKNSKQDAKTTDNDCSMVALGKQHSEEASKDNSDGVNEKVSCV
Summary of the method: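 CHO cells stably expressing human HTR2A were plated for 18 h at 37 C, then loaded with calcium dye for 1 h. Compounds were preincubated 5 min at room temperature before DOI (4 nM solution) was added. Kinetic fluorescence was read for 3 min.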

[11] = molecular target: 5-hydroxytryptamine receptor 2A (Homo sapiens) (UniProt P28223); test: 5-hydroxytryptamine receptor 2A (HTR2A) small molecule agonists, cell-based qHTS assay (AID 1963587); further: nearly all actives have a fitted effect of over 30% in size
Summary of the method: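 HTR2A-CHO cells, plated 18 h at 37 C/5% CO2, dye-loaded 1 h at 37 C; compounds in DMSO added by pin tool (agonist mode). Intracellular calcium flux read as kinetic fluorescence on FDSS over 2 min at 1 s intervals.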

[12] = molecular target: Muscarinic acetylcholine receptor M1 (Homo sapiens) (UniProt P11229); test: Cholinergic receptor muscarinic 1 (CHRM1) small molecule antagonists, cell-based qHTS assay (AID 1963588); further: nearly all actives have a fitted effect of over 40% in size; further: potency means the concentration at half of the fitted maximal effect
Chain of Muscarinic acetylcholine receptor M1 (Homo sapiens) (P11229 whole entry, looked up): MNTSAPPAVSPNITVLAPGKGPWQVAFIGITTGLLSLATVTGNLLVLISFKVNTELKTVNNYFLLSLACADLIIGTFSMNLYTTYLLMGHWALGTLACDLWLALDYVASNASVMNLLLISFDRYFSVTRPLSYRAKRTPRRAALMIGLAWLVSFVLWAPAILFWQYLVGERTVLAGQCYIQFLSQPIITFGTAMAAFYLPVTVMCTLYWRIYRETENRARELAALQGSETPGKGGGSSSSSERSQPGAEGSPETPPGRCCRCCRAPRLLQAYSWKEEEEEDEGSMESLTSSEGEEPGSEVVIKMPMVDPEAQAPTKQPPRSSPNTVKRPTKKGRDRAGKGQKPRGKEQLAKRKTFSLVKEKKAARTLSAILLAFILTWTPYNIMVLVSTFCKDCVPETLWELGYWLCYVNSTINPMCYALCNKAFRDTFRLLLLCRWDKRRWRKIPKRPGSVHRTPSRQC
Summary of the method: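 Compounds were tested at 15 concentrations in three independent runs. Dye-loaded CHRM1-CHO cells were exposed 5 min at room temperature before stimulation by acetylcholine added at 50nM. Intracellular calcium was read kinetically on FDSS for 3 min.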

[13] = molecular target: Muscarinic acetylcholine receptor M1 (Homo sapiens) (UniProt P11229); test: Cholinergic receptor muscarinic 1 (CHRM1) small molecule agonists, cell-based qHTS assay (AID 1963589); further: nearly all actives have a fitted effect of over 35% in size
Summary of the method: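 Calcium flux read-out: kinetic fluorescence at 1 sec intervals after pin-tool compound addition to dye-loaded CHRM1-CHO cells (human M1). Agonist mode; 15 concentrations tested in triplicate independent runs.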

[14] = cAMP Responsive Elements (CRE) small molecule agonists, cell-based qHTS assay (AID 1963590)
Summary of the method: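 Beta-lactamase reporter readout: LiveBLAzer B/G FRET substrate, 2 h at room temperature, added after 3 h compound treatment of CRE-bla HEK 293T cells at 37 C/5% CO2.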

[15] = cAMP Responsive Elements (CRE) small molecule antagonists, cell-based qHTS assay (AID 1963591; active means well fitted inhibition curve with a large enough effect in the signal ratio in the repeat runs, not every such curve was filed as active; the % refers to the signal ratio)
Summary of the method: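 HEK293T CRE-bla; 18 h preincubation; compound pin-transfer; NKH477 0.25 uM final, 3 h, 37 C; LiveBLAzer FRET substrate 2 h RT.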

[16] = molecular target: Beta-2 adrenergic receptor (Homo sapiens) (UniProt P07550); test: Adrenergic beta2 receptor (ADRB2) small molecule antagonists, cell-based qHTS assay (AID 1963592); further: series mostly up to about 92 µM; nearly all actives have a fitted effect of over 50% in size
Chain of Beta-2 adrenergic receptor (Homo sapiens) (P07550 whole entry, looked up): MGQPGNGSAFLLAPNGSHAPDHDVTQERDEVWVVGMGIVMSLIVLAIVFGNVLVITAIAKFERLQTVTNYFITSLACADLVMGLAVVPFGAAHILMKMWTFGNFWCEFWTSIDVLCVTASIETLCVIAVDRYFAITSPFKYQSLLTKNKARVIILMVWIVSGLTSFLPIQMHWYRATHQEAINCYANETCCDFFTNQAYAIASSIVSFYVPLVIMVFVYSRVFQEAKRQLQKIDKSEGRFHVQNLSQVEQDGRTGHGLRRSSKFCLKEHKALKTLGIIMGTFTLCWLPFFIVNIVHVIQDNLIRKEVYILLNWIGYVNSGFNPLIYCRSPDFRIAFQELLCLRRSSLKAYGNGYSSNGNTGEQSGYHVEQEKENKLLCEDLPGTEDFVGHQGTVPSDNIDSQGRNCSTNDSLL
Summary of the method: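 Assay format: CHO-ADRB2 cells, 18-20hr seeding at 37C/5% CO2, then compound plus 1nM isoproterenol agonist mix for 0.5hr RT. Homogeneous time-resolved fluorescence cAMP detection after 1hr, expressed as 665/615 nm ratio.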

[17] = molecular target: Beta-2 adrenergic receptor (Homo sapiens) (UniProt P07550); test: Adrenergic beta2 receptor (ADRB2) small molecule agonists, cell-based qHTS assay (AID 1963593);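 further: CHO cells stably overexpressing human ADRB2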
Summary of the method: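 CHO cells stably over-expressing ADRB2 were plated overnight at 37C, then dosed with compounds plus a stimulation mix containing 100uM IBMX and 25uM Ro-20-1724 for 0.5hr at room temperature. cAMP was measured by HTRF competition, 1hr.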

[18] = molecular target: D(2) dopamine receptor (Homo sapiens) (UniProt P14416); test: Dopamine D2 receptor (DRD2) small molecule agonists, cell-based qHTS assay (AID 1963594); further: nearly all actives have a fitted effect of over 35% in size
Chain of D(2) dopamine receptor (Homo sapiens) (P14416 whole entry, looked up): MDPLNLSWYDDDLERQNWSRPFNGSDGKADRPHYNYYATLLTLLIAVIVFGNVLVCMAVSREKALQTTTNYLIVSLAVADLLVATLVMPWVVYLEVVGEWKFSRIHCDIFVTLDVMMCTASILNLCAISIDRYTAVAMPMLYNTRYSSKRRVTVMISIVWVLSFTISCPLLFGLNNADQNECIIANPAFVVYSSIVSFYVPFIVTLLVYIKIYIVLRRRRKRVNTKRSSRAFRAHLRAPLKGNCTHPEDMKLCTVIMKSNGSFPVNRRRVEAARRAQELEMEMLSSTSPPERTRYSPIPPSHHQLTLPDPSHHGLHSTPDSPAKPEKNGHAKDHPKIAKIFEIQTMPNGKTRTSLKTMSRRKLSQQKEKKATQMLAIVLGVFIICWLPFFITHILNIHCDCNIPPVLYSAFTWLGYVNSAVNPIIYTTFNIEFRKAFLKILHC
Summary of the method: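 HEK293 cells stably expressing DRD2 were cultured 24 h at 37 C, then given Ro20-1724 (0.1 mM final) and compounds for 10 min at room temperature. NKH477 (200nM) was then added for 30 min. cAMP was read by HTRF.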

[19] = molecular target: D(2) dopamine receptor (Homo sapiens) (UniProt P14416); test: Dopamine D2 receptor (DRD2) small molecule antagonists, cell-based qHTS assay (AID 1963595; active means well fitted inhibition curve with a large enough effect in the signal ratio in the repeat runs, with a control signal flat; the % refers to the signal ratio)
Summary of the method: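 Antagonist mode in DRD2-HEK293 cells: after compound addition with 0.1 mM Ro20-1724, cells received quinpirole (12 nM) and NKH477 (200 nM) for 30 min at room temperature; HTRF cAMP read after 1 h detection.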

[20] = p53 small molecule agonists, cell-based qHTS assay with rat liver microsomes: qHTS cell viability counter screen (AID 1963580); further: nearly all actives have a fitted effect of over 45% in size
Summary of the method: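 Luminescent ATP readout (CellTiter-Glo, 30 min at room temperature) reports viability of p53RE-bla HCT-116 cells after 16 h at 37 C with test compounds under metabolic activation by rat liver microsomes and NADPH at 0.5 mg/mL final each.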

Measured: Potency

CCN1CCOCC1
not listed: [20]
inactive: all other assays above

Oc1ccc(C2(c3ccc(O)cc3)CC3CC2C2CCCC32)cc1 (configuration not stated)
inactive: [2] | [3] | [4] | [5] | [6] | [13] | [17] | [18]
active: [1] 29.4 µM | [7] 17.5 µM | [8] 34.9 µM

N/C(=N\N=C\c1ccc(Cl)cc1)N/N=C/c1ccc(Cl)cc1
active: [1] 26.6 µM
not listed: [8] | [14] | [15] | [19]
inactive: all other assays above

CCCCCCOC(=O)c1ccccc1
not listed: [8] | [9] | [15] | [17]
inactive: all other assays above

CC(C(=O)O)c1ccc(C(=O)c2cccs2)cc1 (configuration not stated)
not listed: [14] | [15] | [16] | [17] | [18] | [20]
inactive: all other assays above

Cn1c(N)nc2nc[nH]c2c1=O
not listed: [8] | [9] | [10] | [14] | [16] | [17] | [18] | [19]
inactive: all other assays above

O=C1c2ccccc2C(=O)N1CCc1noc(-c2ccc(CN3CCCCCC3)s2)n1
active: [12] 0.273 µM
not listed: [9] | [14] | [15] | [17] | [19]
inactive: all other assays above

CCN(CC)CCNC(=O)c1c(C)[nH]c(/C=C2\C(=O)Nc3ccc(F)cc32)c1C
active: [1] 29.8 µM
not listed: [10] | [12] | [16] | [17] | [18] | [19] | [20]
inactive: all other assays above

CC(C)(c1ccc(Oc2ccc(N)cc2)cc1)c1ccc(Oc2ccc(N)cc2)cc1
active: [1] 38.6 µM
not listed: [8] | [17]
inactive: all other assays above

C/C=C/C=C/CO
not listed: [9] | [17] | [20]
inactive: all other assays above

CCCC/C=C/CCCCO
not listed: [8]
inactive: all other assays above

Brc1cc2ccccc2c2ccccc12
active: [1] 30.9 µM
not listed: [9] | [15] | [16] | [17]
inactive: all other assays above

Cc1ccccc1N=Nc1ccc(N=Nc2c(O)ccc3ccccc23)c(C)c1
not listed: [10] | [13] | [20]
inactive: all other assays above

CCCC(=O)OC
not listed: [8] | [17]
inactive: all other assays above

CCCCCCCCCCC1CO1 (configuration not stated)
not listed: [8] | [10] | [15] | [17]
inactive: all other assays above
